hgDAF12 agonist: H. glycines DAF-12 receptor agonists, primary screen, cell-based, luminescence, HEK293, GAL4 fusion, UAS-luciferase. Nuclear hormone receptor DAF-12 (Heterodera glycines), GAL4 fusion. HEK293 GAL4-hgDAF12 UAS-luciferase reporter, agonist luminescence; normalized to butyrate control. activation, % at 6.8 µM. 1.8% of 370,000 active;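 active = activation above a cutoff set at the mean of all screened compounds plus 3 SD, cut at about 10% in these data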;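 note: 0% = DMSO wells and 100% = sodium butyrate wells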
DAX1 inh-1: DAX1 (NR0B1) inhibitors, primary screen, cell-based, HEK293, Gal4-DAX1, luciferase luminescence; inhibition, % at 6.75 µM; Nuclear receptor subfamily 0 group B member 1 (Homo sapiens), P51843; 0.99% of 340,000 active; HEK293 Gal4-DAX1 luciferase reporter;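 active = inhibition above the mean over all tested compounds plus 3 SD, cut at about 4.2% in these data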;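 note: 0% = DAX1-transfected cells with DMSO and 100% = empty-vector control cells with DMSO; inhibition shows as a rise in luminescence from relieved DAX1 repression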
Target sequence (P51843 207-470 limits assumed): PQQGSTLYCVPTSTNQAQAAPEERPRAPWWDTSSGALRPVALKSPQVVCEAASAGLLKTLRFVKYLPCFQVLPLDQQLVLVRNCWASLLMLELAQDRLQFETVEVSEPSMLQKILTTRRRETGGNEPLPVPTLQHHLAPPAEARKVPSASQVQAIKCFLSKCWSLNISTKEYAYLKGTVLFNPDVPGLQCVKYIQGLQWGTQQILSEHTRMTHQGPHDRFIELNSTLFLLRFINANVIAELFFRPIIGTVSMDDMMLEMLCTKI
hcDAF-12 act: H. contortus DAF-12 nuclear receptor activators, primary screen, cell-based, luminescence, HEK293, lit1-tk-luc reporter. HEK293 hcDAF-12 lit1-tk-luc reporter; 0% DMSO, 100% Δ7-dafachronic acid. 1.4% of 370,000 active. AID 652067, 2013. activation, % at 6.8 µM;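 active = activation above the mean of all tested compounds plus 3 SD, cut at about 5.5% in these data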;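 note: 100% = response to 3 µM Δ7-dafachronic acid high control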
ssDAF12 agonist: S. stercoralis DAF-12 nuclear receptor activators, primary screen, cell-based, luminescence, HEK293, GRIP1 co-expression, lit1-tk-luc. 1% of 370,000 active. activation, % at 6.8 µM. HEK293 ssDAF-12/GRIP1 lit1-tk-luc reporter; % of 3 µM dafachronic acid response. Nuclear hormone receptor DAF-12 (Strongyloides stercoralis);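 active = activation above the mean over all tested compounds plus 3 SD, cut at about 0.9% in these data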;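 note: 0% = DMSO-only wells and 100% = 3 µM delta7-dafachronic acid wells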
DAX1 inh-2: DAX1 (NR0B1) inhibitors on StAR promoter, primary screen, cell-based, luminescence, SF-1 (NR5A1), full-length DAX-1 | HEK293T StAR-luciferase reporter, SF-1/DAX-1 repression relief | inhibition, % at 6.8 µM | 1.1% of 370,000 active;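 active = inhibition above the mean over all tested compounds plus 3 SD, cut at about 3.6% in these data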;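 note: 0% = DAX-1 cells with DMSO and 100% = cells lacking DAX-1 with DMSO; higher inhibition means more luminescence from relief of DAX-1 repression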
* = called active by the depositor. Sampled rows, rich in hits. Any-hit rate of the full collection: about 4.1%.

Results for COC(=O)C1CN(Cc2ccccc2)CCS(=O)(=O)N1Cc1ccc(F)cc1 (stereo not given) ?
hgDAF12 agonist: 1; hcDAF-12 act: -2; ssDAF12 agonist: -2; DAX1 inh-2: -1

How did Nc1nc2c(ncn2[C@@H]2O[C@H](C(=O)NCCCc3ccccc3)[C@@H](O)[C@H]2O)c(=O)[nH]1 do in these assays?
hgDAF12 agonist: -1; hcDAF-12 act: 1; ssDAF12 agonist: -1; DAX1 inh-2: 1

Results for Cc1cccc(NC(=O)CNC(=O)[C@@H](Cc2ccccc2)NC(=O)[C@H]2O[C@@H](n3ccc(N)nc3=O)[C@H](O)[C@@H]2O)c1C ?
hgDAF12 agonist: 2; hcDAF-12 act: -2; ssDAF12 agonist: -1; DAX1 inh-2: -1

Results for O=C(COC(=O)c1c(F)cccc1Cl)NCC1CCCCC1 ?
hgDAF12 agonist: 11*; DAX1 inh-1: 1; hcDAF-12 act: 0; ssDAF12 agonist: -1; DAX1 inh-2: 0

What do the screens show for `CC(C)c1ccc(NC(=O)COC(=O)CC2CCCC2)cc1`?
hgDAF12 agonist: 0; DAX1 inh-1: 0; hcDAF-12 act: 0; ssDAF12 agonist: 0; DAX1 inh-2: 2

Results for Clc1ccccc1CNCC1CCCO1 (stereo not given) ?
hgDAF12 agonist: 2; DAX1 inh-1: 5.9*; hcDAF-12 act: 1; ssDAF12 agonist: 0; DAX1 inh-2: -1

Results for COC(=O)[C@]12C[C@H](CC(=O)NCC3CCCCC3)C(=O)N(Cc3ccco3)C1=C[C@H](C(C)(C)C)O[C@@H]2C ?
hgDAF12 agonist: -4; hcDAF-12 act: -2; ssDAF12 agonist: -1; DAX1 inh-2: 0

Results for CN1CCN(C(=O)CNc2ccc(C(F)(F)F)cc2[N+](=O)[O-])CC1 ?
hgDAF12 agonist: 3; DAX1 inh-1: 0; hcDAF-12 act: 5.8*; ssDAF12 agonist: 0; DAX1 inh-2: 0

What do the screens show for `CC(CCN1CCC(C(O)(c2ccccc2)c2ccccc2)CC1)Oc1ccc(C#N)cc1F` (stereo not given)?
hgDAF12 agonist: -3; hcDAF-12 act: 6.0*; ssDAF12 agonist: -1; DAX1 inh-2: 0

How did O=C(c1ccc(CS(=O)(=O)c2ccc(Br)cc2)o1)N1CCN(c2ccccn2)CC1 do in these assays?
hgDAF12 agonist: -1; DAX1 inh-1: -3; hcDAF-12 act: -1; ssDAF12 agonist: -1; DAX1 inh-2: -1

What do the screens show for `CNC(=O)CSc1nnc(-c2cccnc2)n1-c1ccc(C)cc1`?
hgDAF12 agonist: 0; DAX1 inh-1: 4.4*; hcDAF-12 act: -2; ssDAF12 agonist: 0; DAX1 inh-2: -1

Results for N/C(Cc1ccccc1Sc1ccccc1)=N\O ?
hgDAF12 agonist: 3; DAX1 inh-1: -2; hcDAF-12 act: -2; ssDAF12 agonist: -2; DAX1 inh-2: 0

What do the screens show for `Cc1ccc2c(c1)CCCN2C(=O)Nc1ccc2c(c1)OCO2`?
hgDAF12 agonist: 12*; DAX1 inh-1: 0; hcDAF-12 act: 4; ssDAF12 agonist: 1.6*; DAX1 inh-2: 2

Results for CCc1c(-c2ccccc2)ncn1CCc1ccccc1OC ?
hgDAF12 agonist: 1; hcDAF-12 act: -4; ssDAF12 agonist: -2; DAX1 inh-2: -1

What do the screens show for `O=c1cc(-c2ccccc2)c2c([nH]1)CCCC2`?
hgDAF12 agonist: 1; DAX1 inh-1: 0; hcDAF-12 act: 5.7*; ssDAF12 agonist: -1; DAX1 inh-2: -1

Results for Fc1ccccc1-c1nc(-c2ccc(-c3nn[nH]n3)cc2)no1 ?
hgDAF12 agonist: 6; DAX1 inh-1: 4; hcDAF-12 act: 2; ssDAF12 agonist: -1; DAX1 inh-2: 1

Results for CCn1c(SCC(=O)N2CCN(c3ccccc3)CC2)nc2c([nH]c3ccccc32)c1=O ?
hgDAF12 agonist: 3; DAX1 inh-1: 1; hcDAF-12 act: 3; ssDAF12 agonist: 1.2*; DAX1 inh-2: 0

Source: PubChem
